Cycloheximide cs = counter-screen for Shiga toxin inhibitors: cycloheximide protein synthesis inhibition; cell reporter, cycloheximide protein synthesis inhibition counterscreen; max response, %; 12% of 300,000 active; in the data active = max response mostly above about 13%, no sharp cut-off; inactive = mostly below about 14%; also: read at 38.3 µM for the half of the compounds with a filed dose; 0% is about no effect
Shiga toxin inh = inhibitors of Shiga toxin in Vero cells | Vero cells, Shiga toxin protein synthesis inhibition reporter | inhibition, % at 38.7 µM | 9.2% of 290,000 active; in the data active = inhibition mostly above about 28%, no sharp cut-off; inactive = mostly below about 43%; also: 0% is about no effect
Giardia FBPA inh = inhibitors of Giardia lamblia fructose-1,6-bisphosphate aldolase | A8B2U2 | purified Giardia FBPA | Potency, µM (top dose mostly 59.6 µM), for inactives: top-dose activity, negative = inhibition, hits mostly inhibitors | 0.71% of 290,000 active | AID 2451; also: potency is read from the fitted curve at half-maximal effect; % is scaled to controls: 0 for no effect and ±100 for the full control effect; nearly all actives have a fitted effect of over 55% in size
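40 nM FBPA preincubated 10 min at RT with compound (up to 57.5 uM final), then substrate plus GAPDH/TPI/NAD/arsenate coupling and diaphorase/resazurin added. Fluorescence read after 20 min at RT, 525/598 nm.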
LmPK inhibitor = inhibitors of Leishmania mexicana pyruvate kinase | Q27686 | purified LmPK, Kinase-Glo ATP luminescence, 1 h | Potency, µM (top dose mostly 57.5 µM), without a hit: at the highest dose activity change, negative = inhibition, actives largely listed as inhibitors | 0.37% of 290,000 active | AID 1721; also: potency is read from the fitted curve at half-maximal effect; % is scaled to controls: 0 for no effect and ±100 for the full control effect
Target sequence (Q27686 whole entry, looked up): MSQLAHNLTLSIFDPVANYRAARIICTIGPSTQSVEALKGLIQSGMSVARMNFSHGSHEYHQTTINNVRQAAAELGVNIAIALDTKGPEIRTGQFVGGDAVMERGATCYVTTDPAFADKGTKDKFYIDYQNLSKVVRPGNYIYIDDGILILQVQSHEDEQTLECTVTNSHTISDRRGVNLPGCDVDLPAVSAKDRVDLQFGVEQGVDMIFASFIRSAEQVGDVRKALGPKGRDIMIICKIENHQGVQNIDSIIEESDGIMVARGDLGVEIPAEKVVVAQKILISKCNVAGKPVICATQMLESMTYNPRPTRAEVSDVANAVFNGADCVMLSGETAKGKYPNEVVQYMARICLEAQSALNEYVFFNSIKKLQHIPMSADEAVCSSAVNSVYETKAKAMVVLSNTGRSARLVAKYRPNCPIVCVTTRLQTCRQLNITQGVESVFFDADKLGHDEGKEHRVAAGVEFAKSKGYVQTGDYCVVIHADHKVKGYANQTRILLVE
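ATP generated from ADP (0.1 mM) and PEP (0.5 mM) by 0.1 nM LmPK over 1 h at room temperature (pH 7.2 imidazole buffer) was detected by coupled luciferase luminescence. Values were normalized to uninhibited and no-enzyme wells.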
RE007 growth inh = less growth of the S. pombe RE007 Vpr strain. 0.21% of 360,000 active. S. pombe RE007 Vpr strain, BacTiter-Glo ATP luminescence, 24 h. AID 651644. Potency, µM (highest dose often 92.2 µM), without a hit: top-dose activity change, negative = less growth, most hits filed as inhibitors; active = well fitted falling curve with a large enough effect; inconclusive = small, poorly fitted or top-dose-only effect; inactive = no such curve, though single readings can be large or run the other way; also: potency is read from the fitted curve at half-maximal effect; % is scaled to controls: 0 for no effect and ±100 for the full control effect; nearly all actives have a fitted effect of over 50% in size
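Fission yeast strain RE007, carrying one chromosomally integrated HIV-1 vpr copy, was seeded at OD 0.01 in PMG+AL medium with 23 nL pinned compound. After 24 h at 30 °C and 99% humidity, viability was read by BacTiter-Glo luminescence.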
Tb PYK inh = inhibitors of Trypanosoma brucei pyruvate kinase | Q57TT1 | TbPYK enzyme, Kinase-Glo Plus ATP luminescence, 45 min | Potency, µM (doses to about 76.8 µM), for inactives: at the top dose activity, negative = inhibition, most hits filed as inhibitors | 0.12% of 410,000 active | AID 624173; also: potency is read from the fitted curve at half-maximal effect; % is scaled to controls: 0 for no effect and ±100 for the full control effect; nearly all actives have a fitted effect of over 50% in size
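TbPYK + substrate in 50 mM TEA pH 7.2, 100 mM KCl, 10 mM MgCl2, 0.05% BSA, 0.01% Tween-20; cpd pinned; ADP 130 uM final; 45 min RT; Kinase-Glo Plus 10 min; luminescence endpoint.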
An asterisk follows results filed as active. This is one part of a sample in which hits are shown more often than they occur. Unless noted, calls follow the shape of the dose curve; as a rule, active = well fitted curve in the direction sought with a large enough effect; inconclusive = small, poorly fitted or top-dose-only effect, or another doubt; inactive = no such curve, though single readings can be large; an effect the other way counts as inactive or inconclusive.

How did O=C(NCC1CCN(Cc2ccc(F)cc2)CC1)c1cc2ccc3cccnc3c2[nH]1 do in these assays?
Tb PYK inh: -2.0%

Results for C=CCc1c(C)nc(SCC(=C)C)[nH]c1=O ?
Cycloheximide cs: -6.1; Shiga toxin inh: -12.6; Giardia FBPA inh: -16.4%; LmPK inhibitor: 0.4%; RE007 growth inh: 8.7%; Tb PYK inh: 1.3%

Results for CCOC(=O)c1c(C)n(Cc2ccc(F)cc2)c2ccc(O)cc12 ?
Cycloheximide cs: 11.7; Shiga toxin inh: -14.1; Giardia FBPA inh: -12.2%; LmPK inhibitor: 17.8µM*; RE007 growth inh: -1.1%; Tb PYK inh: inconclusive

How did CCCCC/C=C\C\C=C/C=C/C=C/[C@@H](SCC(N)C(=O)NCC(=O)O)[C@@H](O)CCCC(=O)O (stereo partly drawn) do in these assays?
Giardia FBPA inh: 1.4%

What do the screens show for `O=C(COC(=O)c1ccc(Br)cc1)NCCc1ccccc1`?
Cycloheximide cs: -2.7; Shiga toxin inh: 12.5; Giardia FBPA inh: 3.5%; LmPK inhibitor: 1.6%; RE007 growth inh: -3.9%; Tb PYK inh: 1.3%

Results for Cc1ccc(N(CC(=O)Nc2ccc(Br)cc2)S(=O)(=O)c2cccs2)cc1 ?
Tb PYK inh: -1.3%

How did O=c1[nH]c(-[n+]2ccccc2)c(/C=N/N=C(\[O-])c2ccccc2)s1 do in these assays?
Cycloheximide cs: 18.9*; Shiga toxin inh: 40.5*; Giardia FBPA inh: -4.3%; LmPK inhibitor: 1.6%; RE007 growth inh: 18.6%; Tb PYK inh: -4.3%

How did COc1ccc(-c2csc(/N=C/N(C)C)n2)cc1OC do in these assays?
Cycloheximide cs: 17.8*; Shiga toxin inh: 42.3; Giardia FBPA inh: -1.3%; LmPK inhibitor: 0.7%; RE007 growth inh: 1.4%; Tb PYK inh: -1.3%

What do the screens show for `CCN(CCCNC(=O)CSc1cc(=O)n(CC)c2ccccc12)c1ccccc1`?
Tb PYK inh: -2.0%

What do the screens show for `CCSc1ccc(-c2ccc(C)cc2)nn1`?
Cycloheximide cs: 27.7*; Shiga toxin inh: 64.7*; Giardia FBPA inh: -13.6%; LmPK inhibitor: -6.1%; RE007 growth inh: 7.2%; Tb PYK inh: -3.9%

How did Cc1cc(Cl)ccc1NC(=O)C1COc2ccccc2O1 (stereo not drawn) do in these assays?
Cycloheximide cs: 37.3*; Shiga toxin inh: 86.7*; Giardia FBPA inh: -4.9%; LmPK inhibitor: 1.4%; RE007 growth inh: 12.2%; Tb PYK inh: 3.6%

What do the screens show for `Cc1ccc(C)c(S(=O)(=O)NCCc2csc(-c3ccc(Cl)cc3)n2)c1`?
Tb PYK inh: -0.4%

What do the screens show for `CC(C)c1nnc(NC(=O)c2nc(S(=O)(=O)Cc3ccccc3F)ncc2Cl)s1`?
Cycloheximide cs: 56.5*; Shiga toxin inh: 105.7*; LmPK inhibitor: -8.5%; RE007 growth inh: -9.1%; Tb PYK inh: -9.4%

Results for COC(=O)c1sc2nc(-c3ccco3)ccc2c1N ?
Cycloheximide cs: 68.4*; Shiga toxin inh: 93.1*; Giardia FBPA inh: -11.3%; LmPK inhibitor: -22.0%; RE007 growth inh: -16.4%; Tb PYK inh: inconclusive

What do the screens show for `COCCCn1c(-c2ccc(Cl)cc2)n[nH]c1=S`?
Cycloheximide cs: -2.0; Shiga toxin inh: -15.2; Giardia FBPA inh: 0.2%; LmPK inhibitor: inconclusive; RE007 growth inh: -2.1%; Tb PYK inh: inconclusive

What do the screens show for `CCCC(=O)NCc1nc2ccccc2n1C`?
Cycloheximide cs: -4.1; Shiga toxin inh: -7.2; Giardia FBPA inh: 0.7%; LmPK inhibitor: -5.7%; RE007 growth inh: 6.4%; Tb PYK inh: 0.5%

What do the screens show for `COc1cc(OC)cc(C(=O)N[C@@H](CCSC)c2nc3ccccc3[nH]2)c1`?
Cycloheximide cs: -7.3; Shiga toxin inh: -17.5; Giardia FBPA inh: 0.9%; LmPK inhibitor: 8.1%; RE007 growth inh: 18.9%; Tb PYK inh: 6.5%

How did O=C(Nc1cccc(C(=O)N2CCCCC2)c1)c1ccc(Cl)cc1 do in these assays?
Cycloheximide cs: 29.3*; Shiga toxin inh: 15.7; LmPK inhibitor: -4.1%; RE007 growth inh: -4.0%; Tb PYK inh: 4.0%

How did Cc1cccc(-n2c(CNC(=O)c3cccc(F)c3)nnc2SCC(=O)Nc2ccccc2F)c1 do in these assays?
Tb PYK inh: 0.9%

Results for CCSc1ncnc2c1sc1nc3c(cc12)COC(C)(C)C3 ?
Cycloheximide cs: 19.2*; Shiga toxin inh: 29.0; Giardia FBPA inh: -0.5%; LmPK inhibitor: 3.9%; RE007 growth inh: 3.1%; Tb PYK inh: -20.1%

Results for N#Cc1cnc2sc3ccccc3n2c1=N ?
Cycloheximide cs: 47.2*; Shiga toxin inh: 50.6*; Giardia FBPA inh: 2.9%; LmPK inhibitor: -19.1%; RE007 growth inh: -13.4%; Tb PYK inh: 1.3%

Results for Cn1/c(=N/N=C/c2ccc(N3CCOCC3)cc2)sc2ccccc21 ?
Cycloheximide cs: 36.9*; Shiga toxin inh: 71.4*; Giardia FBPA inh: -17.0%; LmPK inhibitor: 6.7%; RE007 growth inh: 1.2%; Tb PYK inh: 1.2%

What do the screens show for `Cc1ccc(NC2CC(=O)N(Cc3ccccc3)C2=O)cc1` (stereo not drawn)?
Cycloheximide cs: 1.4; Shiga toxin inh: -3.7; Giardia FBPA inh: 1.7%; LmPK inhibitor: 0.6%; RE007 growth inh: -17.1%; Tb PYK inh: 1.6%

How did C[C@]12CCC(=O)C=C1[C@@H]1C[C@H]1[C@H]1[C@@H]3[C@@H]4C[C@H]4[C@@]4(CCC(=O)O4)[C@@]3(C)CC[C@@H]12 do in these assays?
Tb PYK inh: 4.6%

Results for CCOc1ccc(NC(=O)Nc2cnccn2)cc1 ?
Cycloheximide cs: 15.6*; Shiga toxin inh: 59.3; Giardia FBPA inh: -0.4%; LmPK inhibitor: -0.1%; RE007 growth inh: -6.4%; Tb PYK inh: -2.4%

How did Cc1ccc(NC(=S)N2CCCC(c3nc4ccccc4[nH]3)C2)cc1 (stereo not drawn) do in these assays?
Cycloheximide cs: 6.9; Shiga toxin inh: -7.0; Giardia FBPA inh: -0.4%; LmPK inhibitor: 4.0%; RE007 growth inh: -14.0%; Tb PYK inh: -4.2%

Results for Fc1cccc(F)c1/C=N/Nc1ccccn1 ?
Cycloheximide cs: 50.0*; Shiga toxin inh: 95.5*; Giardia FBPA inh: -0.4%; LmPK inhibitor: -4.3%; RE007 growth inh: -17.3%; Tb PYK inh: 2.9%

How did O=C(CSc1nnc2ccccn12)N1CCc2ccccc21 do in these assays?
Cycloheximide cs: 19.8*; Shiga toxin inh: 62.3*; Giardia FBPA inh: -0.4%; LmPK inhibitor: -2.5%; RE007 growth inh: -0.5%; Tb PYK inh: 0.9%

What do the screens show for `O=C(COc1ccccc1)c1cn(Cc2ccccc2)c2ccccc12`?
Cycloheximide cs: 17.6*; Shiga toxin inh: 35.5; Giardia FBPA inh: -0.5%; LmPK inhibitor: 4.4%; RE007 growth inh: 31.7%; Tb PYK inh: -7.7%

How did CCOC(=O)CNC(=O)c1ccc(Br)s1 do in these assays?
Cycloheximide cs: 1.9; Shiga toxin inh: 1.0; Giardia FBPA inh: 7.2%; LmPK inhibitor: 3.2%; RE007 growth inh: -6.2%; Tb PYK inh: 7.7%

What do the screens show for `CN(Cc1nc(CCc2ccccc2)no1)Cc1cccs1`?
Cycloheximide cs: 15.7*; Shiga toxin inh: 25.2; Giardia FBPA inh: -1.5%; LmPK inhibitor: 3.7%; RE007 growth inh: -5.6%; Tb PYK inh: -8.7%

How did COc1ccc(/C=C/C(=O)OCC(=O)N2c3ccccc3CC2C)cc1 (stereo not drawn) do in these assays?
RE007 growth inh: 9.4%; Tb PYK inh: -10.9%

Assay outcomes (PubChem)
